# Results published in PubChem BioAssay AID1159580 (chemical genetic matrix, 2015).
# “And” between values parts separate entries of the source, which are not always exact repeats. Identical values can stand only once. Hit rate of the full screen: of about 5,500 compounds, about 2,000 (36%) were called active. Not shown: some 18% with an inconclusive outcome. The list shows a part of the results. Values without a mark were called inactive. Rule as the data show it: active = normalized growth mostly below about 0.91 (no sharp cut-off); inconclusive = no clear call, values can overlap the other calls; inactive = mostly above about 0.92.
# Experiment: chemical genetic growth profiling, strain panel (AID 1159580);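 also: tested at 20 µM; growth read once vehicle control cultures reached saturation at 30 °C; 1 = growth at the plate median or of vehicle wells; lower values mean less growth of the strain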
# Settings: S. cerevisiae deletion strains, growth OD
smiles,measurement,setting,value
CC(C)CCCC(C)C1CCC2C3C[C@@H](O)[C@@]4(O)C[C@@H](O)CC[C@]4(C)C3CC[C@]12C (stereo partly drawn),normalized growth,"locus YAL013W, strain DEP1, active compounds read low",1.01
same,normalized growth,"locus YAL021C, strain ccr4, active compounds read low",0.951
same,normalized growth,"locus YAL026C, strain drs2, active compounds read low",0.843 (active)
same,normalized growth,"locus YAL030W, strain snc1, active compounds read low",0.988
same,normalized growth,"locus YBL061C, strain skt5, active compounds read low",0.986
same,normalized growth,"locus YBR009C, strain hhf1, active compounds read low",0.972
same,normalized growth,"locus YBR021W, strain FUR4, active compounds read low",1.06
same,normalized growth,"locus YBR023C, strain chs3, active compounds read low",0.994
same,normalized growth,"locus YBR171W, strain sec66, active compounds read low",1.01
same,normalized growth,"locus YBR229C, strain ROT2, active compounds read low",1.06
same,normalized growth,"locus YBR231C, strain swc5, active compounds read low",1.01
same,normalized growth,"locus YBR279W, strain paf1, active compounds read low",1.03
same,normalized growth,"locus YCL011C, strain gbp2, active compounds read low",0.997
same,normalized growth,"locus YCL016C, strain dcc1, active compounds read low",0.984
same,normalized growth,"locus YCL029C, strain bik1, active compounds read low",1.04
same,normalized growth,"locus YCL061C, strain MRC1, active compounds read low",0.966
same,normalized growth,"locus YCL069W, strain vba3, active compounds read low",0.984
same,normalized growth,"locus YCR088W, strain abp1, active compounds read low",1
same,normalized growth,"locus YDL005C, strain med2, active compounds read low",0.996
same,normalized growth,"locus YDL035C, strain GPR1, active compounds read low",1.06
same,normalized growth,"locus YDL040C, strain nat1, active compounds read low",1.01
same,normalized growth,"locus YDL074C, strain BRE1, active compounds read low",1.08
same,normalized growth,"locus YDL101C, strain DUN1, active compounds read low",1.03
same,normalized growth,"locus YDL134C, strain PPH21, active compounds read low",0.985
same,normalized growth,"locus YDL185W, strain tfp1, active compounds read low",1.02
same,normalized growth,"locus YDL192W, strain arf1, active compounds read low",0.999
same,normalized growth,"locus YDR001C, strain nth1, active compounds read low",1
same,normalized growth,"locus YDR069C, strain doa4, active compounds read low",0.992
same,normalized growth,"locus YDR101C, strain arx1, active compounds read low",1.03
same,normalized growth,"locus YDR137W, strain rgp1, active compounds read low",0.493 (active)
same,normalized growth,"locus YDR150W, strain NUM1, active compounds read low",1.03
same,normalized growth,"locus YDR162C, strain NBP2, active compounds read low",1.03
same,normalized growth,"locus YDR195W, strain ref2",1.04
same,normalized growth,"locus YDR297W, strain sur2, active compounds read low",0.986
same,normalized growth,"locus YDR318W, strain mcm21, active compounds read low",1.02
same,normalized growth,"locus YDR334W, strain swr1, active compounds read low",1
same,normalized growth,"locus YDR335W, strain msn5, active compounds read low",1
same,normalized growth,"locus YDR388W, active compounds read low",1.01
same,normalized growth,"locus YDR392W, strain spt3, active compounds read low",0.82
same,normalized growth,"locus YDR502C, strain sam2, active compounds read low",1.02
same,normalized growth,"locus YEL003W, strain gim4, active compounds read low",0.974
same,normalized growth,"locus YEL037C, strain rad23, active compounds read low",1
same,normalized growth,"locus YEL061C, strain CIN8 (second series), active compounds read low",0.999
same,normalized growth,"locus YER015W, strain faa2, active compounds read low",0.987
same,normalized growth,"locus YER016W, strain bim1, active compounds read low",0.994
same,normalized growth,"locus YER110C, active compounds read low",1.03
same,normalized growth,"locus YER111C, strain swi4, active compounds read low",0.987
same,normalized growth,"locus YER155C, strain BEM2 (second series), active compounds read low",0.972
same,normalized growth,"locus YER155C, strain BEM2, active compounds read low",1
same,normalized growth,"locus YER167W, strain BCK2, active compounds read low",1.04
same,normalized growth,"locus YFR010W, strain ubp6, active compounds read low",1
same,normalized growth,"locus YGL078C, strain dbp3, active compounds read low",1.02
same,normalized growth,"locus YGL086W, strain mad1, active compounds read low",1.01
same,normalized growth,"locus YGL167C, strain pmr1, active compounds read low",1
same,normalized growth,"locus YGL173C, strain kem1, active compounds read low",0.992
same,normalized growth,"locus YGL227W, strain vid30, active compounds read low",1
same,normalized growth,"locus YGL240W, strain doc1, active compounds read low",1.02
same,normalized growth,"locus YGL248W, strain PDE1, active compounds read low",1.02
same,normalized growth,"locus YGL253W, strain hxk2, active compounds read low",0.996
same,normalized growth,"locus YGR078C, strain PAC10, active compounds read low",1
same,normalized growth,"locus YGR135W, strain pre9, active compounds read low",0.99
same,normalized growth,"locus YGR252W, strain gcn5, active compounds read low",0.993
same,normalized growth,"locus YHR013C, strain ard1, active compounds read low",1
same,normalized growth,"locus YHR027C, strain rpn1, active compounds read low",0.991
same,normalized growth,"locus YHR030C, strain SLT2, active compounds read low",1.02 and 1.06
same,normalized growth,"locus YHR079C, strain IRE1 (second series), active compounds read low",1.01
same,normalized growth,"locus YHR079C, strain IRE1, active compounds read low",1.04
same,normalized growth,"locus YHR094C, strain hxt1, active compounds read low",1.02
same,normalized growth,"locus YHR129C, strain ARP1, active compounds read low",1.03
same,normalized growth,"locus YHR142W, strain chs7, active compounds read low",1.02
same,normalized growth,"locus YHR200W, strain rpn10, active compounds read low",1.02
same,normalized growth,"locus YIL066C, strain RNR3, active compounds read low",1.02
same,normalized growth,"locus YIL073C, strain SPO22, active compounds read low",1.04
same,normalized growth,"locus YIL125W, strain kgd1, active compounds read low",1.02
same,normalized growth,"locus YIR030C, strain dcg1, active compounds read low",1.01
same,normalized growth,"locus YJL092W, strain hpr5, active compounds read low",1.01
same,normalized growth,"locus YJL095W, strain BCK1 (second series), active compounds read low",0.998
same,normalized growth,"locus YJL095W, strain BCK1, active compounds read low",0.981 and 1.05
same,normalized growth,"locus YJL115W, strain asf1, active compounds read low",0.994
same,normalized growth,"locus YJL129C, strain trk1, active compounds read low",1.01
same,normalized growth,"locus YJL134W, strain LCB3, active compounds read low",1.03
same,normalized growth,"locus YJL154C, strain vps35, active compounds read low",1
same,normalized growth,"locus YJL164C, strain tpk1, active compounds read low",0.99
same,normalized growth,"locus YJL166W, strain qcr8, active compounds read low",0.98
same,normalized growth,"locus YJL168C, strain set2, active compounds read low",1.01
same,normalized growth,"locus YJL187C, strain SWE1 (second series), active compounds read low",1.02
same,normalized growth,"locus YJL187C, strain SWE1, active compounds read low",1
same,normalized growth,"locus YJR043C, strain POL32, active compounds read low",1.03
same,normalized growth,"locus YJR066W, strain TOR1, active compounds read low",1.01
same,normalized growth,"locus YKL009W, strain mrt4, active compounds read low",0.971
same,normalized growth,"locus YKL068W, active compounds read low",1.01
same,normalized growth,"locus YKL085W, strain MDH1 (second series), active compounds read low",1.01
same,normalized growth,"locus YKL085W, strain MDH1, active compounds read low",1.01
same,normalized growth,"locus YKL160W, strain elf1, active compounds read low",0.998
same,normalized growth,"locus YKR001C, strain vps1, active compounds read low",1.05
same,normalized growth,"locus YKR026C, strain gcn3, active compounds read low",1
same,normalized growth,"locus YKR091W, strain srl3, active compounds read low",1
same,normalized growth,"locus YLL001W, strain dnm1, active compounds read low",0.949
same,normalized growth,"locus YLL026W, active compounds read low",0.995
same,normalized growth,"locus YLL041C, strain sdh2, active compounds read low",1
same,normalized growth,"locus YLR027C, strain aat2, active compounds read low",0.989
same,normalized growth,"locus YLR039C, strain RIC1, active compounds read low",0.777
same,normalized growth,"locus YLR058C, strain SHM2, active compounds read low",1.02
same,normalized growth,"locus YLR102C, strain apc9, active compounds read low",1.01
same,normalized growth,"locus YLR113W, strain HOG1, active compounds read low",1.06
same,normalized growth,"locus YLR221C, strain rsa3, active compounds read low",0.976
same,normalized growth,"locus YLR258W, strain gsy2, active compounds read low",0.975
same,normalized growth,"locus YLR262C, strain YPT6 (second series), active compounds read low",0.502 (active)
same,normalized growth,"locus YLR262C, strain YPT6, active compounds read low",0.78
same,normalized growth,"locus YLR268W, strain sec22, active compounds read low",1.05
same,normalized growth,"locus YLR320W, strain mms22, active compounds read low",0.941
same,normalized growth,"locus YLR330W, strain CHS5, active compounds read low",1
same,normalized growth,"locus YLR342W, strain FKS1 (second series), active compounds read low",1.03
same,normalized growth,"locus YLR342W, strain FKS1, active compounds read low",0.986
same,normalized growth,"locus YLR357W, strain rsc2, active compounds read low",1.01
same,normalized growth,"locus YLR370C, strain arc18, active compounds read low",1
same,normalized growth,"locus YLR371W, strain rom2, active compounds read low",1.02
same,normalized growth,"locus YLR384C, strain iki3, active compounds read low",0.979
same,normalized growth,"locus YLR418C, strain cdc73, active compounds read low",1.03
same,normalized growth,"locus YML016C, strain PPZ1, active compounds read low",1.05
same,normalized growth,"locus YML032C, strain rad52, active compounds read low",0.977
same,normalized growth,"locus YML120C, strain ndi1, active compounds read low",0.996
same,normalized growth,"locus YML124C, strain tub3, active compounds read low",1.02
same,normalized growth,"locus YMR058W, strain fet3, active compounds read low",0.996
same,normalized growth,"locus YMR078C, strain ctf18, active compounds read low",1.02
same,normalized growth,"locus YMR125W, strain sto1, active compounds read low",1.02
same,normalized growth,"locus YMR129W, active compounds read low",0.989
same,normalized growth,"locus YMR205C, strain PFK2, active compounds read low",0.954
same,normalized growth,"locus YMR223W, strain ubp8, active compounds read low",1
same,normalized growth,"locus YMR231W, strain pep5, active compounds read low",0.99
same,normalized growth,"locus YMR307W, strain GAS1, active compounds read low",1.06
same,normalized growth,"locus YNL067W, strain RPL9B, active compounds read low",1.02
same,normalized growth,"locus YNL071W, strain lat1, active compounds read low",0.999
same,normalized growth,"locus YNL153C, strain GIM3, active compounds read low",1.02
same,normalized growth,"locus YNL183C, strain NPR1, active compounds read low",0.992
same,normalized growth,"locus YNL209W, strain ssb2, active compounds read low",0.994
same,normalized growth,"locus YNL233W, strain BNI4, active compounds read low",1
same,normalized growth,"locus YNL248C, strain rpa49, active compounds read low",0.98
same,normalized growth,"locus YNL250W, strain rad50, active compounds read low",1.02
same,normalized growth,"locus YNL271C, strain bni1, active compounds read low",1.02
same,normalized growth,"locus YNL298W, strain CLA4, active compounds read low",1.02
same,normalized growth,"locus YNL307C, strain MCK1, active compounds read low",1.02
same,normalized growth,"locus YNL322C, strain KRE1 (second series), active compounds read low",0.986
same,normalized growth,"locus YNL322C, strain KRE1, active compounds read low",1.01
same,normalized growth,"locus YNR049C, strain mso1, active compounds read low",1
same,normalized growth,"locus YNR052C, strain pop2, active compounds read low",0.996
same,normalized growth,"locus YOL012C, strain htz1",1.32
same,normalized growth,"locus YOL147C, strain pex11, active compounds read low",1.02
same,normalized growth,"locus YOR001W, strain rrp6, active compounds read low",0.977
same,normalized growth,"locus YOR061W, strain CKA2, active compounds read low",1.03
same,normalized growth,"locus YOR069W, strain VPS5, active compounds read low",1.01
same,normalized growth,"locus YOR070C, strain gyp1, active compounds read low",0.972
same,normalized growth,"locus YOR080W, strain dia2, active compounds read low",1
same,normalized growth,"locus YOR083W, strain WHI5, active compounds read low",0.983
same,normalized growth,"locus YOR106W, strain vam3, active compounds read low",1.04
same,normalized growth,"locus YOR136W, strain idh2, active compounds read low",1.02
same,normalized growth,"locus YOR144C, strain elg1, active compounds read low",1.02
same,normalized growth,"locus YOR184W, strain ser1, active compounds read low",1.02
same,normalized growth,"locus YOR231W, strain MKK1, active compounds read low",1.06
same,normalized growth,"locus YOR265W, strain rbl2, active compounds read low",0.993
same,normalized growth,"locus YOR270C, strain vph1, active compounds read low",1.02
same,normalized growth,"locus YOR290C, strain snf2, active compounds read low",0.994
same,normalized growth,"locus YOR316C, strain cot1, active compounds read low",1.02
same,normalized growth,"locus YPL051W, strain arl3, active compounds read low",0.956
same,normalized growth,"locus YPL078C, strain atp4, active compounds read low",0.987
same,normalized growth,"locus YPL106C, strain sse1, active compounds read low",1.01
same,normalized growth,"locus YPL240C, strain hsp82, active compounds read low",1
same,normalized growth,"locus YPL256C, strain CLN2, active compounds read low",1.05
same,normalized growth,"locus YPR119W, strain clb2, active compounds read low",1.02
same,normalized growth,"locus YPR141C, strain kar3, active compounds read low",1.02
same,normalized growth,"locus YPR163C, strain tif3, active compounds read low",1.01
same,normalized growth,"locus YPR167C, strain met16, active compounds read low",1.03
same,normalized growth,"strain wtn01, active compounds read low",1.07
